# Reference: ChEMBL document CHEMBL4513216, “Probing the Open Global Health Chemical Diversity Library for Multistage-Active Starting Points for Next-Generation Antimalarials” (ACS Infect Dis, 2020)
# The campaign covered roughly 69,000 compounds. About 8,600 (12%) showed an effect of 50% or more. The sample holds strong results, similar compounds and a random draw of the others, so the mix is not that of the screen.
# Test system: Plasmodium berghei
# Experiment: Screen against P. berghei liver stage (PbLuc), transformed with Luciferase, at 10uM
# Format: functional, HepG2
# Settings: tested at 10 uM
row,SMILES,INHIBITION
1,O=S(=O)(C1CC1)N1CCO[C@@H]2CC(COCc3cccnc3)C[C@H]21 (some centres undefined),34.5%
2,CC(C)(C)c1n[nH]c(C2CN(C(=O)CCc3ccco3)CCO2)n1 (centres undefined),18.15%
3,c1cnc(-c2noc(C3CN(Cc4ccc5c(c4)CCO5)C3)n2)nc1,27.5%
4,COCCc1noc(CN2CCCC2c2c(C)nn(C)c2Cl)n1 (centres undefined),5.9%
5,CCc1cnccc1C(=O)NC1CCN(Cc2ccccc2F)CC1,23.1%
6,O=c1[nH]c2cc(S(=O)(=O)N3CCC(c4ccsc4)CC3)ccc2o1,16.9%
7,CN(C(=O)CCc1ccncc1)C1CCCN(CCc2ccccc2)C1 (centres undefined),-8.07%
8,O=C(c1cncs1)N1CCc2[nH]nc(Nc3ccccc3)c2C1,20.49%
9,COc1ccccc1OCCNc1snc(Cl)c1C#N,68.1%
10,COCCN(Cc1ccoc1)C(=O)CSc1ccc(F)cc1,56.5%
11,CCN1CCOC(CNCc2ccc(C)s2)C1 (centres undefined),73.6%
12,CS(=O)(=O)N1CCC(CNc2c(Cl)cccc2C#N)CC1,19.7%
13,COc1cccc(C(=O)NCCCN2CCc3ccccc3C2)c1OC,25.3%
14,COc1ccc(CN2CCC[C@@H]3CN(C(=O)c4ccco4)C[C@@H]32)cc1,29%
15,CCN(C)c1ncnc2c1CCN(CC1CCOC1)CC2 (centres undefined),55.5%
16,Cc1cc(N2CCOCC(Cc3ccc4[nH]ccc4c3)C2)ncn1 (centres undefined),67.7%
17,CCN(Cc1noc(CC(C)C)n1)Cc1ncccc1C(=O)O,35.9%
18,Cc1cnn(CCNCC(O)COc2c(C)ccc(C)c2C)c1 (centres undefined),52.7%
19,COc1ccc(CCCN(C)C(=O)c2cc(C(C)=O)c[nH]2)cc1OC,-46.6%
20,COc1ccc(CC(=O)NC2CCc3nc(C)cn3C2)cc1 (centres undefined),46.6%
21,Cc1cn2c(n1)CCC(NS(=O)(=O)c1ccc(C)s1)C2 (centres undefined),34.4%
22,Cc1nc(CN2CCN(c3nc4c(s3)c(C)nn4C)CC2)cs1,73.9%
23,NC(=O)c1nc2c(s1)CCN(C(=O)Nc1ccccc1)CC2,40.5%
24,CCc1noc(CN2CCCN(C(C)=O)CC2)n1,25.6%
25,CN(C)C(=O)[C@H]1CCS(=O)(=O)[C@@H]2CN(c3ncccn3)C[C@H]12,61.1%
26,CCOCCCNC(=O)CN(c1cc(C)cc(C)c1)S(C)(=O)=O,34.2%

row,SMILES,INHIBITION
1,CCc1cnc(N2C[C@H](OCc3csc(C)n3)[C@H]3COC[C@H]32)nc1,40.8%
2,Cc1ccc(CN2CCC3(CCN(S(=O)(=O)c4ccccc4)C3)C2)o1 (centres undefined),56.8%
3,CC(=O)N1CCC(c2nccnc2-c2ccc(F)c(F)c2)CC1,26.8%
4,C[C@@H]1CN(c2nc(O)cc(Cc3ccccc3F)n2)C[C@H](C)O1,15.5%
5,CC(C)C(NC(=O)NCCNc1cnccn1)c1cccs1 (centres undefined),36.1%
6,O=C(c1ccccn1)N1CCc2c(nc(N3CCCC3)[nH]c2=O)C1,50%
7,CCc1nc(C2CCCN2C(=O)c2ccc3c(c2)[nH]c(=O)n3C)no1 (centres undefined),-21.7%
8,CCCC(=O)N1CCCC(Cn2cc(-c3ccc(F)cc3)nn2)C1 (centres undefined),1.24%
9,COCCN(C)C[C@@H]1CN(C(=O)c2ccc(SC)cc2)C[C@@H]1CO,19.4%
10,CCN1CCC(c2nc3ccc(NC4CCC4)cn3n2)CC1,46.6%
11,Cc1ccc(N2CC3(COCCN(Cc4cccnc4)C3)OCC2=O)s1 (centres undefined),39.2%
12,CCN(CC)C(=O)c1ccc(Cl)c(NC(=O)c2csnn2)c1,28.5%
13,CC(C)c1ncc(CN2CCC(CO)C2)cn1 (centres undefined),8.72%
14,COCCC1COC2(CCN(C(=O)Cc3ccccc3)CC2)C1 (centres undefined),28.7%
15,CN(Cc1cn2c(n1)CN(Cc1ccsc1)CC2)Cc1ccco1,31.1%
16,Cc1cc(C)c(CNC(=O)N(C)Cc2ccc3c(c2)OCO3)c(=O)[nH]1,51.1%
17,CC(C)COc1cncc(NCC(O)c2ccco2)n1 (centres undefined),20.8%
18,O=S(=O)(C1CC1)N1CCc2ncnc(N3CCCC3)c2CC1,-17.7%
19,CN(Cc1ccsc1)C(=O)c1cc2c([nH]c1=O)CCC2,-9.6%
20,Cc1nnc(CN(C)S(=O)(=O)c2ccc(Br)cc2Cl)n1C,33.1%
21,c1ncn(CC2CCCCN2Cc2cn3ccsc3n2)n1 (centres undefined),25.45%
22,COC(=O)c1cccc(CNC(=O)CC(F)(F)F)c1,51.4%
23,CSCc1cccc(S(=O)(=O)Nc2cc(C)on2)c1,8.7%
24,CN1CCOCC12CCN(Cc1ccoc1)CC2,-13.2%
25,CCN1CCCC1CNCc1cc2cc3c(cc2[nH]c1=O)OCCO3 (centres undefined),58.2%
26,Cc1nc(CN2CCCN(CCOc3ccc(C#N)cc3)CC2)no1,56.6%

row,SMILES,INHIBITION
1,Cc1occc1C(=O)N1CCO[C@H]2[C@H](Oc3cccnc3)CC[C@@H]21,18.6%
2,COCCN1CCOCC12CCN(C(=O)c1ccncc1)CC2,47.4%
3,CCN1CC2(CC1=O)CN(C(C)=O)CCN(S(C)(=O)=O)C2 (centres undefined),26%
4,CC(C)C(=O)N1CCN(Cc2ccccn2)CC2(CC(=O)N(C)C2)C1 (centres undefined),5.04%
5,O=C(CN1CCC(c2cc(=O)n3c(n2)CCCCC3)C1)N1CCCCC1 (centres undefined),1.5%
6,Cc1cc(=O)n2nc(Oc3ccc(Cl)c(C)c3)sc2n1,16.3%
7,CC(C(=O)NCc1ccc(N2CCNC(=O)C2)cc1)n1cncn1 (centres undefined),27.1%
8,COc1ccc(CNC(=O)NCC(=O)NC2CC2)c(C(F)(F)F)c1,26.6%
9,CCN1CCN(C)C(=O)C12CCN(Cc1cccc(C)c1)CC2,39.5%
10,CN(C)C(=O)Cn1c2c(ccc1=O)CC(NCc1cccnc1)CC2 (centres undefined),57.1%
11,CC(C)N1CCCC2(CCN(Cc3nncn3C(C)C)C2)C1=O (centres undefined),-27.4%
12,Cc1ccccc1-c1cncc(C2CCN(C)CC2)n1,38.1%
13,CN(C)CCN1CC[C@@H]2O[C@@H](COCC(=O)N3CCCC3)CC[C@@H]21,29%
14,CC(C)Cc1noc(C2CCN(C(=O)c3cccs3)CC2)n1,17%
15,O=S(=O)(c1cccs1)N1CC[C@H]2[C@H]1CCN2c1ncccn1,-27%
16,CCC(=O)N1CCN(c2cc(N(C)C)cnn2)CC1,-15.6%
17,Cc1cccc(C(=O)N2CCSCC2)c1NC(=O)c1cccnc1,45%
18,COc1cc(C(=O)N2CCCC(c3cc(C)[nH]n3)C2)ccc1C (centres undefined),24%
19,CC(C)NC(=O)N1CCC2(CCC(=O)N2CCN(C)C)CC1,60.5%
20,CC(C)c1cc(C(=O)N(C)Cc2cccc3ncccc23)n(C)n1,67.2%
21,CC(C)CNC(=O)[C@H]1CCS(=O)(=O)[C@@H]2CN(CC(C)C)C[C@H]12,23.3%
22,Cc1nnsc1C(=O)N1CC[C@H](c2ccccc2)[C@@H]2[C@H]1CCCCN2C,70.1%
23,O=C(c1ccno1)N1CC[C@@H]2O[C@H](COCCN3CCCC3)CC[C@@H]21,4.27%
24,O=C(CCc1nc(Cl)n[nH]1)NC1CCCN(C2Cc3ccccc3C2)C1 (centres undefined),35.1%
25,CC(C)(C)C(=O)N1CCC2(COCc3cnc(N4CCOCC4)nc32)C1 (centres undefined),-18.2%
26,Cc1nc(C(=O)NS(=O)(=O)c2cccc(C#N)c2)cs1,61.1%

row,SMILES,INHIBITION
1,CSc1ccc(C(C(=O)O)N2CCCC2)cc1 (centres undefined),34.9%
2,Cc1cccc(NC(=O)CNC(=O)Cn2ncc(Cl)c(Cl)c2=O)c1C,5.14%
3,O=C(NCCCN1CCOCC1)C(OC1CCCC1)c1ccccc1 (centres undefined),-12.1%
4,CC(C(=O)NC1CCCCC1)N1CCc2[nH]nc(C(F)(F)F)c2C1 (centres undefined),-41.7%
5,c1ccc(OCCNC2CCCN(Cc3noc(C4CC4)n3)C2)cc1 (centres undefined),-52.5%
6,CC(=O)Nn1ccc2c(nnc3c(-c4ccc(F)cc4)cnn32)c1=O,58.5%
7,O=C(NC1CCCc2c1[nH]c1ccc(F)cc21)c1n[nH]c2c1CCCC2 (centres undefined),-8.99%
8,O=C(c1ccccn1)N1Cc2ccccc2OC2(CCOCC2)C1,48.4%
9,Cc1cc(-c2cnn(CCNC(=O)CCn3cccn3)c2C2CC2)on1,-1.85%
10,O=C(CN1CCC(c2ccccc2)C1)NCC(F)(F)F (centres undefined),37.8%
11,O=S(=O)(C1CC1)N1CC[C@H](OCC2CC2)[C@@H]1Cc1cccnc1,-4.02%
12,CC1CCN(Cc2c(C(C)C)[nH]c3ncccc23)CC1,8.12%
13,Cc1noc(C)c1CN1C[C@@H]2COC[C@@H](C(=O)N3CCCCO3)[C@@H]2C1,39.2%
14,CN1CCN(Cc2cn3c(n2)CN(C(=O)c2ccccn2)CC3)CC1,25.1%
15,O=C(CCC(F)(F)F)N1CCCC2(CCC(=O)N(CC3CC3)C2)C1 (centres undefined),59.4%
16,Cc1cc(NC(=O)CN2CCn3c(nnc3C(C)C)C2)n(C)n1,22.2%
17,COc1c(CNC2CCOc3c(Cl)cccc32)c(C)nn1C (centres undefined),77.8%
18,CC/C=C(\C)CN1CCC(CNC(=O)c2ccnc(N)c2)C1 (centres undefined),-5.8%
19,CCc1c(C)sc2c1c(N)nc(=O)n2CCCN(C)C,-11.9%
20,Nc1ncc(-c2csc(NC(=O)C[C@H]3COCCN3)n2)cn1,-7.79%
21,Nc1cccnc1N1CCC(c2ccccc2)CC1,6.29%
22,O=C(NCc1cccnc1N1CCc2ccccc2C1)c1cnc[nH]1,-11.6%
23,COc1ccc(C[C@H]2CNCC[C@@H]2OCC2CC2)cc1,-51.6%
24,CS(=O)(=O)c1snnc1C1CCN(Cc2cccnc2)CC1,48.6%
25,CN1CCC2(COCc3cnc(-c4ccccc4)nc32)C1 (centres undefined),-6.97%
26,CCN1CCOC(CNCc2ccc(OCc3ccccn3)cc2)C1 (centres undefined),3.5%
